# PubChem BioAssay AID504332 (National Center for Advancing Translational Sciences (NCATS), 2011)
# Out of some 350,000 compounds screened, about 31,000 (8.9%) were called active. Inconclusive results (about 15%) are left out. Only a selection was taken, and actives are over-represented in it overall. Unmarked numbers belong to inactive results. Calls follow the shape of the dose curve; as a rule, active = well fitted inhibition curve with a large enough effect; inconclusive = small, poorly fitted or top-dose-only effect; inactive = no such curve, though single readings can be large or run the other way.
# Biological target: Histone-lysine N-methyltransferase EHMT2 (Homo sapiens) (UniProt Q96KQ7)
# Sequence (Q96KQ7 913-1193 limits assumed): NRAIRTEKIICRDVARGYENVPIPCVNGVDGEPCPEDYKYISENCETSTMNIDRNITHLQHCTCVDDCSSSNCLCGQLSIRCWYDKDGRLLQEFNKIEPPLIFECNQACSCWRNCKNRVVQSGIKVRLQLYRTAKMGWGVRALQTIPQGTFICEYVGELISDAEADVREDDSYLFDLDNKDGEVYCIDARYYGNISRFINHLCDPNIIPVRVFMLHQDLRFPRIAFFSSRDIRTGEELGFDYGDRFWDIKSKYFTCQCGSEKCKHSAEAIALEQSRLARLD
# Assay: qHTS Assay for Inhibitors of Histone Lysine Methyltransferase G9a; also: nearly all actives have a fitted effect of over 75% in size
# Details: G9a H3K9 monomethylation, AlphaScreen, 2 h; series mostly up to 59 µM; activity, negative = inhibition: at the top concentration
# Outline: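 Quantitative HTS format: methyltransferase activity on a biotin-tagged H3K9 peptide is measured by AlphaScreen, using a rabbit anti-monomethyl-H3K9 antibody with streptavidin donor and anti-IgG acceptor beads. Final levels are 20 nM enzyme, 500 nM peptide, 20 uM SAM; 2 h RT.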
# % is scaled to controls: 0 for no effect and ±100 for the full control effect; potency is read from the fitted curve at half-maximal effect.
SMILES,"activity, negative = inhibition",Potency
O=C(Cn1nnc(-c2ccc(CN3CCOCC3)cc2)n1)NC1CCCCC1,10.1% [at 12.7 µM],–
O=C(NCc1ccccc1)C1CCN(S(=O)(=O)c2ccc3[nH]c(=O)ccc3c2)CC1,13.4%,–
COc1ccc(OCC(=O)N2CCN(C(=O)COc3ccccc3)CC2)cc1,21%,–
Cc1cccc(-c2nc(Nc3ccc(O)cc3)c3ccccc3n2)c1,9.03% [at 12.7 µM],–
CC(C)Nc1nnc(SC(C)C(=O)N(C)C2CCCCC2)s1 (configuration not stated),7.92% [at 0.501 µM],–
N[C@@H](Cc1ccccc1)C(=O)N1CCOCC1,11.6% [at 2.33 µM],–
COc1cccc(NC(=S)NCCCN2CCOCC2)c1,4.95%,–
Cc1ccc(NC(=O)C(c2ccccc2)N2CCN(C(=O)c3ccco3)CC2)cc1 (configuration not stated),-37.3% [at 12.7 µM],–
COc1ccc(C(C#N)(CC(=O)O)c2cnccn2)cc1OC (configuration not stated),3.29% [at 2.33 µM],–
Cc1ccc(-c2nn(-c3ccc(F)cc3)cc2C(=O)NCC(c2cccs2)N2CCOCC2)cc1 (configuration not stated),6.67% [at 102 µM],–
COc1cccc(NC(=O)N2CCN(C(=O)c3nsc4ccccc34)CC2)c1,4.87%,–
CCc1cccc(C)c1NS(=O)(=O)c1ccc(-c2cc(C)no2)s1,-1.34%,–
NC(=O)C(=O)N/N=C/c1ccc([N+](=O)[O-])o1,26.4%,–
Cc1cc(OCC(=O)Nc2ncn[nH]2)c(C)c(C)c1Br,78.8%,–
O=c1cnnc(Nc2ccccc2)[nH]1,14.3% [at 102 µM],–
CCN(C(=O)CSc1nnc(-c2ccc(OC(F)F)cc2)n1N)C1CCS(=O)(=O)C1 (configuration not stated),-29.8%,–
CC(C)c1nnc(NC(=O)C2CC(=O)N(CCc3ccc(F)cc3)C2)s1 (configuration not stated),-20.7% [at 102 µM],–
CCn1c(CNC(=O)c2ccco2)nnc1SCC(=O)Nc1cccc(F)c1,11.1% [at 102 µM],–
CCOc1ccc(N(CC)S(=O)(=O)N2CCCC(C(=O)Nc3ccc(C(C)=O)cc3)C2)cc1 (configuration not stated),-2.74%,–
CCOc1ccccc1/C=N/Nc1nc2ccccc2o1,15.2% [at 102 µM],–
C=CCn1c(SCC(=O)NCC2CCCO2)nc2sc(C)c(C)c2c1=O (configuration not stated),48.6% [at 102 µM],–
CCOC(=O)CSc1nc2c(c(=O)n(C)c(=O)n2C)n1Cc1ccccc1F,2.47% [at 102 µM],–
N#C/C(=C\c1ccccc1F)c1nc2ccccc2c(=O)[nH]1,-20%,–
Cc1ccccc1CSc1nc(-c2ccccc2)nc2c1Cc1c(CO)cnc(C)c1O2,0.451%,–
Brc1ccccc1C1N=C(c2ccccc2)NO1 (configuration not stated),–,50.1 µM (active)

SMILES,"activity, negative = inhibition",Potency
CC1CCCN(C(=O)c2ccc3c(c2)C(=O)N(CCC2=CCCCC2)C3=O)C1 (configuration not stated),–,39.8 µM (active)
CCOc1ccc(/C=C/C(=O)N(CC)CC(=O)NCc2cccs2)cc1OC,7.69% [at 2.33 µM],–
O=C(CSc1nc(=O)n2ccccc2n1)Nc1ccc2c(c1)OCCO2,-11.1% [at 102 µM],–
O=C(CNC(=O)c1ccccc1Br)NNC(=O)c1cccs1,7.12% [at 102 µM],–
O=C(CSc1nc2ccccc2nc1Cc1ccccc1)N1CCCCC1,2.23%,–
C[N+](C)(C)CCNC(=O)c1cc[n+](Cc2ccccc2)c(/C=N/O)c1,–,10 µM (active)
CCCCN1CC(c2nc3ccccc3n2CCCCOc2ccc(C)cc2C)CC1=O (configuration not stated),-41.5%,–
O=C1c2ccccc2-c2ncnc3c(N4CCOCC4)cc(N4CCOCC4)c1c23,–,50.1 µM (active)
CC(C)S(=O)(=O)c1oc(-c2ccc(F)cc2)nc1S(=O)(=O)c1ccc(F)cc1,-38.5%,–
Cc1ccc(-n2c(SCC(=O)N3c4ccccc4Sc4ccccc43)nnc2-c2ccncc2)cc1,-5.41%,–
CCOC(=O)c1cccc(NC(=O)c2cc(CN3CCCC3)on2)c1,2.39%,–
Cn1c2ccc(F)cc2c2nnc(NN)nc21,–,39.8 µM (active)
CCOc1ccc(OCc2ccc(C(=O)Nc3cccc(C)n3)o2)cc1,–,44.7 µM (active)
COCCCn1c(SCC(=O)Nc2oc(C)c3c(C)n[nH]c(=O)c23)nc2sc3c(c2c1=O)CCC3,–,6.31 µM (active)
N#Cc1ccc(C(=O)OCC(=O)NC(=O)NC2CCCCC2)cc1,13.4% [at 2.33 µM],–
CC(=O)c1ccc(NC(=O)c2nc(-c3ccc(C)cc3)n3c2CCCCC3)cc1,-32%,–
Cc1ccc(S(=O)(=O)NCC(=O)N(CC(=O)NCC2CCCO2)c2cccc(F)c2)cc1 (configuration not stated),-4.98% [at 102 µM],–
COc1ccc(C(=O)NC(=S)Nc2ccc(N3CCCC3)cc2)cc1OC,–,3.98 µM (active)
CCn1ccnc1CNC(=O)CC1C(=O)NCCN1CCCc1ccccc1 (configuration not stated),39.1% [at 102 µM],–
COc1ccc(/C(C)=N/NC(=O)c2ccc3nc[nH]c3c2)cc1,68% [at 102 µM],–
Cc1c(NS(=O)(=O)c2ccc(Cl)cc2)c(=O)n(-c2ccccc2)n1C,9.47%,–
CC1CN(CCCOc2ccccc2-c2ccccc2)CC(C)O1 (configuration not stated),–,8.91 µM (active)
CCn1cc(C(=O)NCCCN2CCCCCC2)c(=O)c2cc(S(=O)(=O)N3CCc4ccccc4C3)ccc21,–,31.6 µM (active)
CCN(CCCNC(=O)c1cc2c(=O)n(CC)c3ccccc3c2s1)Cc1ccccc1,2.01%,–
CCCC(=O)N1CCN(c2nc3c(OC)ccc(C)c3s2)CC1,-5.08%,–

SMILES,"activity, negative = inhibition",Potency
CN(C)c1ccc(-c2nnc(-c3cccnc3)o2)cc1,-31.1% [at 102 µM],–
COc1cc2c(cc1OC)C(/C=C/c1ccco1)=NCC2,–,50.1 µM (active)
CCOC(=O)N1CCc2c(sc(NCc3cccc(F)c3)c2C(=O)Nc2ccccc2OCC)C1,–,1.41 µM (active)
CCC(C)N(C(=O)CSc1ncnc2c1cnn2-c1ccccc1)C1CCS(=O)(=O)C1 (configuration not stated),17.2% [at 2.33 µM],–
O=C1CCCC(O)=C1C=NCCc1ccccc1,-16.2%,–
COc1cc(N=Cc2c(O)c3ccccc3oc2=O)c(OC)cc1Cl,16.1% [at 0.501 µM],–
COc1ccc(C(=O)Nc2onc3c2CCCC3)cc1,-27.1%,–
COc1cccc(-c2ccc3c(c2)S(=O)(=O)c2cccc(C(=O)O)c2C3=O)c1OC,-17.9% [at 0.501 µM],–
COc1ccccc1NC(=O)c1oc2ccccc2c1NC(=O)COc1ccccc1OC,-17.6%,–
O=C(CCc1ccccc1)NCCc1cccs1,31.8% [at 102 µM],–
CN(C)/N=C/c1cc(Cl)cc([N+](=O)[O-])c1O,-14.3%,–
COc1ccccc1C(CNC(=O)c1cccc(NS(=O)(=O)c2ccc(Br)cc2)c1)N(C)C (configuration not stated),-36.2% [at 102 µM],–
O=C(NCc1ccc2c(c1)CCN2C(=O)c1ccccc1)c1ccccc1,-2.23%,–
O=C(CN1CCN(S(=O)(=O)/C=C/c2ccccc2)CC1)NC(=O)NCc1ccco1,–,20 µM (active)
Cc1ccc(NC(=O)CN(C)C(=O)c2cccc(S(=O)(=O)N3CCCC3)c2)cc1,-8.22%,–
Cc1nc2cnc(Nc3ccccc3)nc2n(C[C@H]2CCCO2)c1=O,8.09% [at 0.501 µM],–
N#Cc1cccc(NC(=O)CN2CCCCCC2)c1,12.8% [at 102 µM],–
S=c1[nH]c(-c2cccs2)cn1-c1ccccc1,–,2.51 µM (active)
CCC(=O)N1c2ccccc2CC1C(=O)N1CCN(c2ccccc2F)CC1 (configuration not stated),0.329% [at 12.7 µM],–
COc1ccccc1Nc1nnc(SC(C)C(=O)NC2CC2)s1 (configuration not stated),-13.1% [at 12.7 µM],–
Cc1nn(C(=O)c2ccoc2C)c(N)c1-c1ccccc1,–,31.6 µM (active)
CC(C)CCNC(=O)CSc1nc2ccccc2nc1Cc1ccc(Cl)cc1,14.1%,–
CCCNC(=O)CCC(=O)N1Cc2ccccc2Oc2ncccc21,-5.24%,–
CCNS(=O)(=O)c1ccc(NC(=O)CSc2nc(-c3ccco3)cc(C(F)(F)F)n2)cc1,0.35%,–
CSC(=S)N/N=C/c1c[nH]c2ccccc12,-9.3%,–

SMILES,"activity, negative = inhibition",Potency
Cc1ccc(NC(=O)CCCNC(=O)c2ccc(Cl)cc2)cc1S(=O)(=O)N1CCCCC1,-49.7% [at 102 µM],–
COc1ccccc1CN1CCNC(=O)C1CC(=O)N(C)CC1CCOCC1 (configuration not stated),13.6% [at 0.0925 µM],–
O=C(O)C(c1ccccc1)N1C(=O)/C(=C\c2ccc(-c3cccc(Cl)c3)o2)SC1=S (configuration not stated),–,39.8 µM (active)
COc1cccc(C(=O)Nc2ccc3nc4n(c(=O)c3c2)CCCCC4)c1,1.5%,–
COc1ccccc1CNC(=O)C1CCN(S(=O)(=O)c2ccc3c(c2)CC(C)N3C(=O)C2CC2)CC1 (configuration not stated),0.85% [at 102 µM],–
COc1ccccc1OCCNC(=O)c1cc([N+](=O)[O-])cc([N+](=O)[O-])c1,-33.4% [at 102 µM],–
COc1ccc(NC(C)=O)cc1NC(=O)CN1CCN(c2ccc(F)cc2)CC1,2.49%,–
CCOc1ccc(NS(=O)(=O)c2ccc(C(=O)NC3CCN(Cc4ccccc4)CC3)cc2)cc1,17.4% [at 2.33 µM],–
Cc1ccc(C(=O)Nc2nc(-c3ccccc3)ns2)cc1,-3.13%,–
O=C(CN1C(=O)c2ccccc2C1=O)NCc1ccc(C(=O)O)cc1,18.2% [at 102 µM],–
CC1CCC(CN2CCN=C2N(C)C)CC1 (configuration not stated),11.1% [at 12.7 µM],–
O=C(CN1C(=O)COc2ccc(S(=O)(=O)N3CCCCCC3)cc21)N1CCN(c2cccc(C(F)(F)F)c2)CC1,-31.2%,–
CCn1nc(NC(=O)c2ccco2)c2cc3ccc(C)cc3nc21,–,50.1 µM (active)
CCOC(=O)c1oc2c(CN3CCN(C)CC3)c(O)ccc2c(=O)c1-c1ccc(Br)cc1,-3.73%,–
CC1CN(c2cc(=O)n(-c3cccc(Br)c3)c(=O)[nH]2)CC(C)O1 (configuration not stated),–,44.7 µM (active)
O=C(N/N=C/C=C/c1ccco1)c1cccs1,–,12.6 µM (active)
COc1ccccc1NC(=O)c1cc(C2CC2)nc2c1c(C)nn2-c1ccc(C)cc1,3.8%,–
CCC(c1nnnn1Cc1ccccc1)N(Cc1cc2cc(OC)ccc2[nH]c1=O)CC1CCCO1 (configuration not stated),-31.1% [at 12.7 µM],–
O=C(NCCN1CCOCC1)c1ccc(/C=C2\Sc3ccccc3N(Cc3ccc(F)cc3)C2=O)cc1,–,28.2 µM (active)
Cc1nc2ccccc2c(=O)n1NC(=O)c1ccc(Cl)c([N+](=O)[O-])c1,-4.51% [at 2.33 µM],–
CCCn1c(SCC(=O)c2ccc3c(c2)OCCO3)nnc1C(C)C,–,44.7 µM (active)
CC(=O)Nc1ccc(/C=N/NC(=O)c2cccs2)cc1,-2.45% [at 102 µM],–
